ATXN viability – viability counter-screen for ATXN expression inhibitors; S2 cells (HEK-293 line with an ATXN2-luciferase reporter) viability, CellTiter-Fluor protease fluorescence, 24 h; AID 651635; Potency, µM (highest dose often 56.7 µM), hits mostly cytotoxic; actives 0.49% (n = 400,000); further: nearly all actives have a fitted effect of over 40% in size
DRD3 antagonist – D3 dopamine receptor (human) antagonism | P35462 | D3R cells, DiscoveRx beta-arrestin luminescence, antagonist mode; stronger effect = lower value | max response, negative = inhibition, % | actives 2.5% (n = 360,000); in the data active means max response below about -50%; inconclusive means no clear call, values can overlap the other calls
Target sequence (P35462 whole entry, looked up): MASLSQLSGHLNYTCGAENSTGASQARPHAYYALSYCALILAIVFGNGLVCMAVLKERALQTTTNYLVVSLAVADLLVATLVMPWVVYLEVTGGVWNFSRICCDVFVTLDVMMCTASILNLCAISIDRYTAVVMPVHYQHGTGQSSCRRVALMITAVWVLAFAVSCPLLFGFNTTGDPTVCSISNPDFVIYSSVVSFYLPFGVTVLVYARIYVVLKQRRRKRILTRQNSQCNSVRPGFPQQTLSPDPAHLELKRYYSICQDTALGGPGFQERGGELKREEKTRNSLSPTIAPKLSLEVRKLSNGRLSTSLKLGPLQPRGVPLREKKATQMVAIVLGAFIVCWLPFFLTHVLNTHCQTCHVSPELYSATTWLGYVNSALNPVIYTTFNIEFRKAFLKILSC
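Cells plated overnight at 1500 cells/well, then exposed to library compounds with dopamine controls for 90 minutes at 37 degrees C. DiscoveRx reagent added for 30–60 minutes at room temperature; luminescence read, quantitative HTS format.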
ATXN2 expr inh – reduces ATXN2 reporter expression in HEK-293 cells. HEK-293 ATXN2-luciferase reporter, luminescence, 24 h. Potency, µM (top dose mostly 57 µM), actives largely listed as inhibitors. AID 1745845. actives 0.72% (n = 360,000); further: nearly all actives have a fitted effect of over 55% in size
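qHTS (up to 57 uM final) was run with 24 h compound exposure of reporter cells at 37 °C. Each well was multiplexed: SteadyGlo luminescence measured ATXN2-luciferase expression after a fluorogenic Gly-Phe-AFC viability readout (25 uM final).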
a7 integrin act – activates integrin-mediated alleviation for muscular dystrophy | alpha7betagal myoblasts, beta-gal FDG fluorescence, 48 h | Potency, µM (highest dose often 38.3 µM), actives largely listed as activators | actives 0.064% (n = 350,000) | AID 624291; further: nearly all actives have a fitted effect of over 60% in size
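alpha7betagal+/- myoblasts (passage 13, 250/well) treated 48 h at 37C with compounds at 1:260 dilution of DMSO stock. Lysed, then beta-galactosidase activity read as FDG fluorescence (ex 480/em 540) after 30 min, with pre-read for autofluorescence.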
D3 ag – D3 dopamine receptor (human) agonism | P35462 | max activation, % | actives 0.58% (n = 410,000) | AID 652048 | D3R DiscoveRx beta-arrestin cells, luminescence, 90 min; in the data active means max activation above about 30%
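Agonist-mode cell screen: cells plated at 1500/well and incubated overnight at 37 °C, then exposed to library compounds for 90 min at 37 °C. Detection reagent was added for 30–60 min at room temperature, and luminescence was read.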
IL-1B inflam inh – blocks inflammasome-driven IL-1 beta release | activity change, % at 57.5 µM | THP-1 LPS/ATP IL-1B secretion, AlphaLISA, 16 h; stronger effect = lower value | actives 4.7% (n = 360,000); in the data active means activity change below about -50%; inconclusive means mostly about -30% to -49%
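Secreted IL-1B measured by AlphaLISA bead assay after 16 h compound exposure of THP-1 cells; compounds (final up to 57.5 uM) added 1 h before LPS (250 ng/mL) and ATP (1.25 mM) stimulation; lower signal means less secretion.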
Large screens that a line does not name were inactive; ! = not active in a repeat. Compounds with a hit are over-represented: about 7% of the library has one in this group of screens. Unless noted, the call rests on the fitted dose curve; in most records, active means well fitted curve in the direction sought with a large enough effect; inconclusive means small, poorly fitted or top-dose-only effect, or another doubt; inactive means no such curve, though single readings can be large; an effect the other way counts as inactive or inconclusive.

CC(C)C(=O)NNC(=O)c1csc(-c2cccs2)n1	none
COc1ccc(C(=O)/C=C/C(=O)N(CC(=O)NC2CCCCC2)CC2CCCO2)c(O)c1 (centres undefined)	ATXN viability 4µM, DRD3 antagonist inconclusive, ATXN2 expr inh 3.8µM, IL-1B inflam inh -98
COc1ccc(C2C(C#N)=C(N)N(c3sc4c(c3C#N)CCCC4)C3=C2C(=O)CC(C)(C)C3)cc1 (centres undefined)	none
Cc1nc(NC2=NCN(Cc3cccnc3)CN2)nc2ccccc12	ATXN viability inconclusive
O=Cc1ccc(Sc2nnc(-c3ccccc3)o2)c([N+](=O)[O-])c1	none
O=C1c2cccc3c(N4CCCCC4)ccc(c23)C(=O)N1c1ccccn1	none
CCN1C[C@@H]2[C@@H]3C(=O)N(Cc4ccccc4)C(=O)[C@@H]3[C@](Cc3ccccc3)(C1=O)N2C(=O)c1ccc(C(C)(C)C)cc1	ATXN viability 32µM, ATXN2 expr inh inconclusive
CC(C)CC1C(=O)N(Cc2cn(Cc3ccco3)nn2)CCS(=O)(=O)N1Cc1ccc(-c2ccc(Cl)cc2)cc1 (centres undefined)	ATXN viability inconclusive, ATXN2 expr inh inconclusive, IL-1B inflam inh -52.6
COc1ccccc1NS(=O)(=O)c1cccc(C(=O)NCC(c2ccco2)N(C)C)c1 (centres undefined)	DRD3 antagonist -68
O=C(CSc1nc(Nc2ccccc2)nc(N2CCOCC2)n1)Nc1ccc(Br)cc1F	none
CCCCC(=O)Nc1ccc(C)c(S(=O)(=O)N2CCCCCC2)c1	IL-1B inflam inh -64
CCCCc1ccc(NC(=O)CN2C(=O)C3CCCCC3C2=O)cc1 (centres undefined)	IL-1B inflam inh -76
O=C(CN1C(=O)C(=O)N(CCC2=CCCCC2)C1=O)c1c[nH]c2ccccc12	DRD3 antagonist -52.4, IL-1B inflam inh -58.8
c1ccc2c(c1)ncn2CCCOc1ccc2c(c1)CCC2	IL-1B inflam inh -53.4
CCOc1ccc(OCC)c(S(=O)(=O)NC2CC(C)(C)NC(C)(C)C2)c1	IL-1B inflam inh -59.4
NC(=S)NN=C1c2ccccc2-c2cc(Br)ccc21	ATXN viability inconclusive, DRD3 antagonist inconclusive, ATXN2 expr inh inconclusive
Cc1ccc(N(CN2C(=O)C3CC=CCC3C2=O)C(=O)c2ccco2)cc1Cl (centres undefined)	none
O=C(NCCc1ccccc1)c1ccc2c(c1)OCCO2	ATXN2 expr inh 2.51µM
O=C(/C=C/c1ccc(S(=O)(=O)N2CCOCC2)cc1)NC(=S)Nc1ccc(Cl)cc1Cl	IL-1B inflam inh -90.2
O=C(Nc1ccccc1Cl)c1ccc([N+](=O)[O-])o1	IL-1B inflam inh -97.0
Cc1c(CC(=O)NCCc2ccc(Cl)cc2)c(=O)oc2c(C)c3occ(C(C)(C)C)c3cc12	none (no result: ATXN viability, DRD3 antagonist, ATXN2 expr inh, a7 integrin act, IL-1B inflam inh)
COc1cc(-c2nc3ccccn3c2NCc2ccccc2)ccc1SC1CCCCC1	ATXN2 expr inh inconclusive, D3 ag 87.3
CCOC(=O)COc1ccc(Br)cc1/C=C/c1[nH]c(=O)[nH]c(=O)c1[N+](=O)[O-]	ATXN2 expr inh inconclusive, IL-1B inflam inh -63
CC(C)(C)OC(=O)N1CCC(NC(=O)c2nc[nH]c2C(=O)N2CCN(c3ccccc3)CC2)CC1	D3 ag 51
CCOC(=O)c1cnn(CCOC(=O)c2cccc(F)c2)c1NC(=O)c1cccc(F)c1	none
Cc1cc(C)nc(SCc2nc3ncccn3c2Br)n1	DRD3 antagonist -52
C=CCOc1nc2c(c(=O)n(C)c(=O)n2C)n1Cc1ccc(Cl)cc1	none
O=C(CSc1nc(-c2ccccc2)cs1)N1CCN(C(=O)c2ccco2)CC1	none
COc1ccc(N(CC(=O)N2CCN(Cc3ccccc3)CC2)S(C)(=O)=O)c(OC)c1	none
Cc1cccc(C)c1NC(=O)c1ccc(N2CCCC2=O)cc1	DRD3 antagonist inconclusive, IL-1B inflam inh inconclusive
Cc1cccc(OCCCSc2nc3ccc(C)cc3[nH]2)c1	IL-1B inflam inh -72.2
C=CCN1C(=O)N(CC=C)c2cccc3cccc1c23	none
COC(=O)COc1ccc(NS(=O)(=O)c2cccc([N+](=O)[O-])c2)cc1	IL-1B inflam inh -151.7
Cc1nsc2nc3c(F)c(F)c(F)c(F)c3cc12	IL-1B inflam inh -96.7
O=C(CCN1C(=O)C2C3CCC(C3)C2C1=O)Nc1ccccc1C(F)(F)F (centres undefined)	none (no result: ATXN2 expr inh)
CCN1C(=O)/C(=C\c2ccco2)C(C(=O)OC)=C1C	DRD3 antagonist inconclusive
Cc1ccc(NC(=O)CN2CCCCCC2)cc1Br	ATXN viability inconclusive, DRD3 antagonist -85, IL-1B inflam inh inconclusive
Cc1cccc(-c2nc3c(c(SCc4ccccc4Cl)n2)Cc2c(CO)cnc(C)c2O3)c1	none (no result: DRD3 antagonist, a7 integrin act, IL-1B inflam inh)
CC(NC(=O)c1cnc2ccccc2n1)c1ccccc1 (centres undefined)	none
O=C(Nc1ccc(N2CCCCCC2)cc1)c1cccc(S(=O)(=O)N2CCOCC2)c1	ATXN viability inconclusive, ATXN2 expr inh inconclusive
O=C(CCn1c(=O)c2sccc2n(Cc2ccc(F)cc2Cl)c1=O)NCc1ccc2c(c1)OCO2	none (no result: ATXN viability, DRD3 antagonist, ATXN2 expr inh, a7 integrin act, IL-1B inflam inh)
O=C1NC(=O)[C@@H](c2cn3c4c(cccc24)CCC3)[C@H]1c1c[nH]c2ccccc12	none (no result: ATXN viability, DRD3 antagonist, a7 integrin act, D3 ag, IL-1B inflam inh)
CCCCn1c(SCC(=O)Nc2nnc(C(C)C)s2)nc2c1c(=O)n(C)c(=O)n2C	D3 ag 41
CC(C)C(OC(=O)c1ccco1)C(=O)NCc1ccc2c(c1)OCO2 (centres undefined)	none
CCOc1cc(C(=O)N(CC)CC(=O)Nc2ccc3c(c2)OCCO3)ccc1OC	none
CC(C)(C)NS(=O)(=O)c1cccc(S(=O)(=O)c2cccc(S(=O)(=O)NC(C)(C)C)c2)c1	DRD3 antagonist -122
COc1cccc(-c2csc(NC3OC(=O)c4c3ccc(OC)c4OC)n2)c1 (centres undefined)	ATXN viability inconclusive, IL-1B inflam inh -93
O=C(CSc1ncn[nH]1)N1N=C2/C(=C\c3ccco3)CCCC2C1c1ccco1 (centres undefined)	none
COc1ccc(C)cc1NC(=O)CSc1nc2ccccc2nc1N1CCOCC1	none (no result: DRD3 antagonist, a7 integrin act, IL-1B inflam inh)
Cc1[nH]c2ccccc2c1SCc1nnc(SCc2ccccc2)n1C	IL-1B inflam inh -57
COc1ccc(/C=C/c2cccc[n+]2C)c(O)c1	ATXN viability inconclusive, a7 integrin act inconclusive (no result: ATXN2 expr inh)
CCOC(=O)c1cnc2ccc(OCC)cc2c1NCc1ccccc1OC	ATXN viability inconclusive, ATXN2 expr inh inconclusive, IL-1B inflam inh -89
Cc1c(C(=O)Nc2ccccc2-c2ccccc2)cccc1[N+](=O)[O-]	none
CC1=C(C(=O)N(C(C)C)C(C)C)CC(CC(=O)NCc2cccs2)C(=O)N1Cc1ccc(C(C)(C)C)cc1 (centres undefined)	ATXN viability inconclusive, ATXN2 expr inh inconclusive, IL-1B inflam inh -58.8 (no result: a7 integrin act)
[O-][n+]1cccc(C(O)c2ccccc2)c1 (centres undefined)	none
COc1cc(OC)c2ccc(=O)oc2c1C(CCN1CCN(c2ccccc2)CC1)c1ccc(N(C)C)cc1 (centres undefined)	DRD3 antagonist -115

Screening results deposited in PubChem by National Center for Advancing Translational Sciences (NCATS).
